Test results published in PubChem BioAssay (NCATS).
Records with an inconclusive call do not appear. Activity calls are given as the source filed them. Unless noted, the call rests on the fitted dose curve.

How the values were obtained:
[1] = molecular target: Glucocorticoid receptor (Homo sapiens) (UniProt P04150); assay: qHTS assay for small molecule agonists of glucocorticoid receptor signaling (AID 588532; active means well fitted curve in the direction sought with a large enough effect in the signal ratio, with a control signal flat; the % refers to the signal ratio;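 further: 100% = dexamethasone at 0.1 µM and 0% = DMSO only wells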); details: HeLa MMTV-bla, beta-lactamase ratio, agonist, 18 h; stronger effect = higher value; percent of dexamethasone control, DMSO zero
Chain of Glucocorticoid receptor (Homo sapiens) (P04150 whole entry, looked up): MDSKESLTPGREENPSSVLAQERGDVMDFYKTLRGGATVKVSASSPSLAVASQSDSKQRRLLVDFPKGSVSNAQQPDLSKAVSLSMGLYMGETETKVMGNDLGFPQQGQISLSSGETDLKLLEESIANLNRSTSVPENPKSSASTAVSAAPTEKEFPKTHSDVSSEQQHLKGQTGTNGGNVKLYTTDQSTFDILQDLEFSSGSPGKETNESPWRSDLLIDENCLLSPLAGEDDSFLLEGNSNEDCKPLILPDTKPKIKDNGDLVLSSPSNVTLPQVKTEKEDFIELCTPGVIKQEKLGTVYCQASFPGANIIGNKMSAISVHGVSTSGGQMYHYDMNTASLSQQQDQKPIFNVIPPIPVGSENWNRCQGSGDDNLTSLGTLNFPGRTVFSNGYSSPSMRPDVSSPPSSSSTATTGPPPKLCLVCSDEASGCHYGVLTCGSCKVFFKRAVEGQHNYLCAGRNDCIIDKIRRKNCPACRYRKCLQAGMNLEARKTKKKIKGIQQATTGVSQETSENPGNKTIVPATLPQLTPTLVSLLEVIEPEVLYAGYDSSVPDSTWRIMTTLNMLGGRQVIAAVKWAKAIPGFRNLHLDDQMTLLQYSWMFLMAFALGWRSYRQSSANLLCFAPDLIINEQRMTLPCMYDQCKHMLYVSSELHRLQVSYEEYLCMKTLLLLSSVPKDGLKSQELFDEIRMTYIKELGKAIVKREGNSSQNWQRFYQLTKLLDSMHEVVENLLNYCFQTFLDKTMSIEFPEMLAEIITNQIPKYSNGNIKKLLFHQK
Summary of the method: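 Titration series, up to 92 uM, applied to GRE-bla HeLa cells for 18 h at 37 C. Detection by CCF4 FRET substrate after 2 h at RT.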

[2] = molecular target: Glucocorticoid receptor (Homo sapiens) (UniProt P04150); assay: qHTS assay for small molecule antagonists of glucocorticoid receptor signaling (AID 588533; active means well fitted inhibition curve with a large enough effect in the signal ratio, with a control signal flat, not every such curve was filed as active; the % refers to the signal ratio;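 further: cells stimulated with 2 nM dexamethasone as agonist; on the % scale 0 is the no-effect control and ±100 the full control effect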); details: HeLa MMTV-bla, GRE beta-lactamase ratio, antagonist mode, 18 h; series mostly up to 76.8 µM
Summary of the method: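 Antagonist-mode qHTS: compound titrations added to GRE-bla HeLa cells, then dexamethasone 2 nM final; 18 h, 37 C. CCF4 FRET fluorescence normalized to dexamethasone and DMSO; IC50 from Hill fit.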

[3] = qHTS assay for small molecule antagonists of peroxisome proliferator-activated receptor delta signaling (AID 588535; active means well fitted inhibition curve with a large enough effect in the signal ratio, with a control signal flat, not every such curve was filed as active; the % refers to the signal ratio;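 on max response: cells co-treated with a PPAR-delta agonist as stimulator during compound exposure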); details: HEK293T PPARd-UAS-bla, beta-lactamase FRET ratio, 18 h; 460 nm channel
Summary of the method: (§1)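 GeneBLAzer PPAR-delta-UAS-bla HEK293T cells in medium with 2% charcoal/dextran FBS were preincubated 5 hrs at 37 C, then given compounds, incubated 18 hrs at 37 C, and read by CCF4 beta-lactamase fluorescence; IC50 from Hill fits.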

[4] = molecular target: Peroxisome proliferator-activated receptor gamma (Homo sapiens) (UniProt P37231); assay: qHTS assay for small molecule agonists of peroxisome proliferator-activated receptor gamma signaling (AID 588536; active means well fitted curve in the direction sought with a large enough effect in the signal ratio, with a control signal flat, not every such curve was filed as active; the % refers to the signal ratio;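 further: 0% = DMSO basal wells and 100% = rosiglitazone at 2 µM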); details: HEK293 PPARg-UAS-bla, beta-lactamase ratio, 16 h, percent of rosiglitazone response, DMSO as zero; series mostly up to 76.7 µM
Chain of Peroxisome proliferator-activated receptor gamma (Homo sapiens) (P37231 whole entry, looked up): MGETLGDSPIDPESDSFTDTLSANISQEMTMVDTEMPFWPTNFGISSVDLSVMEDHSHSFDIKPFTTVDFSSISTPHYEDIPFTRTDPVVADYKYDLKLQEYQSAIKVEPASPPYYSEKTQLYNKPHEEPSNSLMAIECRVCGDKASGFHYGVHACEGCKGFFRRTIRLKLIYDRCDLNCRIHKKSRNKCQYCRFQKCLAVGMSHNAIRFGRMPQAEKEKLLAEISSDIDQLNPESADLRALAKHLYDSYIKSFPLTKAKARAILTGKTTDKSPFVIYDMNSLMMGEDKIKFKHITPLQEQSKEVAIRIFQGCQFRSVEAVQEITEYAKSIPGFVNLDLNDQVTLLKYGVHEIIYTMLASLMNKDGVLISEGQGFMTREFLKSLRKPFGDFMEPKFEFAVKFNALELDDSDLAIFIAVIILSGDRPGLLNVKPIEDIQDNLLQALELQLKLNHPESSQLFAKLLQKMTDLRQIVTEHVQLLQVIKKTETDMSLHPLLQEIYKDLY
Summary of the method: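 PPAR-gamma-UAS-bla HEK293 cells in medium with 1% charcoal/dextran-treated FBS were exposed to compounds for 16 h at 37 C. Beta-lactamase activity was read with CCF4 substrate (405 nm excitation, 460/530 nm emission).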

[5] = molecular target: Vitamin D3 receptor (Homo sapiens) (UniProt P11473); assay: qHTS assay for small molecule antagonists of vitamin D receptor signaling (AID 588541); details: HEK293T VDR-UAS-bla, beta-lactamase ratio, antagonist mode; series mostly up to 76.7 µM;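 further: receptor activated by calcitriol during compound treatment; on the % scale 0 is the no-effect control and ±100 the full control effect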
Chain of Vitamin D3 receptor (Homo sapiens) (P11473 whole entry, looked up): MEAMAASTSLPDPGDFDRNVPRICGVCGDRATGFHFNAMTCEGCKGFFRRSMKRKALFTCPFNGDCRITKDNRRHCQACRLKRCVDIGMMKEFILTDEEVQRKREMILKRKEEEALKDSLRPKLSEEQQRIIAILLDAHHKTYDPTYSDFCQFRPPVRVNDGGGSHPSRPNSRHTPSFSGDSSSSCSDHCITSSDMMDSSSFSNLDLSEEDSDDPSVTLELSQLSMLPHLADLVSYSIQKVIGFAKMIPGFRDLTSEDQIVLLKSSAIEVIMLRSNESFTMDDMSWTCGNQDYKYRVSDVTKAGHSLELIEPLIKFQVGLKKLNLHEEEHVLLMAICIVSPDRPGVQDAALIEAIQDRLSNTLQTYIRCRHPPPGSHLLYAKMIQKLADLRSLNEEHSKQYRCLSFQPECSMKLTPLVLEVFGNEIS
Summary of the method: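 VDR-UAS-bla HEK293T cells (2000/well, 2% charcoal-stripped FBS) were treated with titrated compounds plus 1-alpha,25-dihydroxyvitamin D3 (50 nM or 3 nM final) for 16 h at 37 C. CCF4 beta-lactamase fluorescence was read; Hill fits gave IC50.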

[6] = molecular target: Vitamin D3 receptor (Homo sapiens) (UniProt P11473); assay: qHTS assay for small molecule agonists of vitamin D receptor signaling (AID 588543); details: HEK293T VDR-UAS-bla, beta-lactamase ratio, 16 h; series mostly up to 76.8 µM;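 further: 0% = DMSO basal and 100% = reference agonist control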
Summary of the method: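 β-lactamase reporter, VDR-UAS-bla HEK293T, agonist mode. Cells plated 5 h at 37 °C, compound titration 16 h at 37 °C, CCF4 dye 2 h RT, ratio 460/530 nm. Hill fit → EC50, efficacy vs 50 nM 1α,25-(OH)2D3.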

[7] = qHTS assay for small molecule agonists of retinoid X receptor alpha signaling (AID 588544); details: HEK293T RXRa-UAS-bla, beta-lactamase reporter, 18 h; 530 nm emission;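 on activation: 0% = DMSO basal wells and 100% = reference agonist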
[8] = molecular target: Retinoic acid receptor RXR-alpha (Homo sapiens) (UniProt P19793); assay: as above; details: HEK293T RXRa-UAS-bla, beta-lactamase reporter, 18 h; series mostly up to 76.7 µM
Chain of Retinoic acid receptor RXR-alpha (Homo sapiens) (P19793 whole entry, looked up): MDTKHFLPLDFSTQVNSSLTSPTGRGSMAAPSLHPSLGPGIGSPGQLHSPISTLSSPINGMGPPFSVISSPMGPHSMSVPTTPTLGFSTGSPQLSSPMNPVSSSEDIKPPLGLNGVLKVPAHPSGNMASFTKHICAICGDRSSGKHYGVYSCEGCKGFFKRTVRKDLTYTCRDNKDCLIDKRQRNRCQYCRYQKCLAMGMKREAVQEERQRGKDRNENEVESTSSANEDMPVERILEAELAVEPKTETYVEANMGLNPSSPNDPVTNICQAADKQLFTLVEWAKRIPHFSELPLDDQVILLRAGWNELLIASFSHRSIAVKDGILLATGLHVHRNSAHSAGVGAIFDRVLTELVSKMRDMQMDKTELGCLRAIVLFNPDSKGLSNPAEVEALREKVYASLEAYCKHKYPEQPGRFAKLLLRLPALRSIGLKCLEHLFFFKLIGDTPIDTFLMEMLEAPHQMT

[9] = molecular target: Thyroid hormone receptor beta (Homo sapiens) (UniProt P10828); assay: qHTS assay for small molecule agonists of thyroid hormone receptor beta signaling (AID 588545); details: TR-UAS-bla GripTite HEK 293, beta-lactamase ratio, agonist mode, 18 h, percent of T3 response, DMSO as zero; series mostly up to 76.7 µM
Chain of Thyroid hormone receptor beta (Homo sapiens) (P10828 whole entry, looked up): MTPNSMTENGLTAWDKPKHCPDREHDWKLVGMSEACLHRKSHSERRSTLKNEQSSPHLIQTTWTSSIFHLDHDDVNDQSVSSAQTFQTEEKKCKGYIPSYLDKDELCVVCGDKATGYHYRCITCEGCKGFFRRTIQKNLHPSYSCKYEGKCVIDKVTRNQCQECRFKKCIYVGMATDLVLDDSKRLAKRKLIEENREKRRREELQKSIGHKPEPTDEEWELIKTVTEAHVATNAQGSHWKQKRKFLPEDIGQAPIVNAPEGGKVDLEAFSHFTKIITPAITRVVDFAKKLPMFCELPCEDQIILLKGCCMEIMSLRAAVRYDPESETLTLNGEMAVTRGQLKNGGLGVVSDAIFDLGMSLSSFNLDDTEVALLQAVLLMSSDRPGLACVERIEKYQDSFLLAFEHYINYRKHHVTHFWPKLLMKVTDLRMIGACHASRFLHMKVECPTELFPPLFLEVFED
Summary of the method: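 Cells (2500/well) were seeded, incubated 4 hrs at 37 C, dosed with a compound series, incubated 18 hrs, loaded with CCF4 dye for 2 hrs at RT, then read for fluorescence. Data were scaled between DMSO (0%) and 10 nM T3 (100%).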

[10] = qHTS assay for small molecule antagonists of retinoid X receptor alpha signaling (AID 588546; active means well fitted inhibition curve with a large enough effect in the signal ratio, with a control signal flat, not every such curve was filed as active; the % refers to the signal ratio;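 further: cells stimulated with 9-cis-retinoic acid as agonist; on the % scale 0 is the no-effect control and ±100 the full control effect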); details: HEK293T RXRa-UAS-bla, beta-lactamase ratio, antagonist mode; measured here: W530 green channel, cytotoxicity proxy
Summary of the method: (§2)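 Beta-lactamase reporter inhibition, read as CCF4 fluorescence ratio (ex 405, em 460/530 nm) after 2 h at RT. HEK293T UAS-bla cells, 2500/well, were stimulated with 9-cis-RA at 500 or 100 nM final alongside test compound for 18 h at 37 C.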

[11] = molecular target: Retinoic acid receptor RXR-alpha (Homo sapiens) (UniProt P19793); assay: as above; details: HEK293T RXRa-UAS-bla, beta-lactamase ratio, antagonist mode
Summary of the method: as §2

[12] = molecular target: Thyroid hormone receptor beta (Homo sapiens) (UniProt P10828); assay: qHTS assay for small molecule antagonists of thyroid hormone receptor beta signaling (AID 588547; active means well fitted inhibition curve with a large enough effect in the signal ratio, with a control signal flat, not every such curve was filed as active; the % refers to the signal ratio;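 further: cells stimulated with 0.4 nM T3 agonist during compound exposure; on the % scale 0 is the no-effect control and ±100 the full control effect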); details: TR-UAS-bla HEK293, beta-lactamase ratio, antagonist mode, 18 h
Summary of the method: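 TR-UAS-bla GripTite HEK293 cells in 2% charcoal/dextran FBS medium were preincubated 4 h at 37 C, given compound (0.59 nM to 92 uM) plus 0.4 nM T3 (final) for 18 h, then CCF4 for 2 h at RT; Hill fit gave IC50.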

[13] = molecular target: Voltage-gated inwardly rectifying potassium channel KCNH2 (Homo sapiens) (UniProt Q12809); assay: qHTS Assay for Small Molecule Inhibitors of the Human hERG Channel Activity (AID 588834; active means well fitted inhibition curve with a large enough effect;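 further: top concentration of the series differs between compounds; on the % scale 0 is the no-effect control and ±100 the full control effect; lower thallium flux fluorescence means stronger hERG block; nearly all actives have a fitted effect of over 50% in size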); details: U2OS BacMam hERG, FluxOR thallium flux fluorescence; series mostly up to 92.2 µM
Chain of Voltage-gated inwardly rectifying potassium channel KCNH2 (Homo sapiens) (Q12809 whole entry, looked up): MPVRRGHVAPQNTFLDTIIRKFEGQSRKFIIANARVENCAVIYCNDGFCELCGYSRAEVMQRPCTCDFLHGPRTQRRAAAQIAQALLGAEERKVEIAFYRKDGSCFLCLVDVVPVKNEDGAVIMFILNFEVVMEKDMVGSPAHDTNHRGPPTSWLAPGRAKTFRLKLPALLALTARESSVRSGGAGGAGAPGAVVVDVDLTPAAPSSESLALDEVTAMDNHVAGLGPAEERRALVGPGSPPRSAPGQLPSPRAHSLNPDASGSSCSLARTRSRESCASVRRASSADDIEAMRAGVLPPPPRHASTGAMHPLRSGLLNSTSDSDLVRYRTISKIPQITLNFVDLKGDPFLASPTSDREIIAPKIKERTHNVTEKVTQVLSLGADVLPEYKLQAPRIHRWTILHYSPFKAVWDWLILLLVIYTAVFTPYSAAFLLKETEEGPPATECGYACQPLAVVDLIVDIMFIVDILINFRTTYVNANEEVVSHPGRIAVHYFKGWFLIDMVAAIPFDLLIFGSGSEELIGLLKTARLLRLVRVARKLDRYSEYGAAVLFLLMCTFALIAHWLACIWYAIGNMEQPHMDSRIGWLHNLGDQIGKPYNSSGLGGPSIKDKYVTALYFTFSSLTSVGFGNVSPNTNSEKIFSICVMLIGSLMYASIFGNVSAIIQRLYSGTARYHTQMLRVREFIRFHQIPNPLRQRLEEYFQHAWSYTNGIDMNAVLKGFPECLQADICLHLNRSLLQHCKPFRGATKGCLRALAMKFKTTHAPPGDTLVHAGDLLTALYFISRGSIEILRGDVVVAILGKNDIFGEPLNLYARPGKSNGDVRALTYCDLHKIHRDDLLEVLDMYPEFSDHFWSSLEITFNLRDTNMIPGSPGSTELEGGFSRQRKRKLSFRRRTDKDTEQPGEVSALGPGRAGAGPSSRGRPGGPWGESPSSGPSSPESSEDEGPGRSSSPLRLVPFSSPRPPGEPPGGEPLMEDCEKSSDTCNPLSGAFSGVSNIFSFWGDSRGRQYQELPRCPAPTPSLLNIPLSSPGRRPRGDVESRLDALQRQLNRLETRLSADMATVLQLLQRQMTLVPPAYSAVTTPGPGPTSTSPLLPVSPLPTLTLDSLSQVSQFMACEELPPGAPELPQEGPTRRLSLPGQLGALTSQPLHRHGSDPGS
Summary of the method: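 Concentration-response qHTS measuring drop in thallium-sensitive dye signal. U2OS cells carrying BacMam hERG; compound exposure ~10 min, then stimulation buffer and 2 min read at 1 sec intervals.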

[14] = qHTS assay for small molecule agonists of the antioxidant response element (ARE) signaling pathway (AID 651741; active means well fitted activation curve with a large enough effect in the signal ratio; the % refers to the signal ratio; further: % of control where 0% means no effect); details: HepG2 ARE-bla reporter, beta-lactamase FRET ratio, 16 h; series mostly up to 96 µM
Summary of the method: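 ARE-bla HepG2 cells (beta-lactamase reporter under ARE control) were plated at 2,000 cells/well, preincubated 5 h at 37 C/5% CO2, then treated with DMSO-dissolved compounds for 16 h at 37 C; LiveBLAzer B/G FRET substrate added, fluorescence read after 2 h at room temperature.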

[15] = qHTS assay for small molecule activators of the p53 signaling pathway (AID 651743; active means well fitted activation curve with a large enough effect in the signal ratio, not every such curve was filed as active; the % refers to the signal ratio; further: % of control where 0% means no effect); details: HCT-116 p53RE-bla, beta-lactamase FRET ratio, 16 h; stronger effect = higher value
Summary of the method: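 p53RE-bla HCT-116 cells with a stably integrated beta-lactamase reporter under p53 response elements were plated, rested 5 hours at 37 C/5% CO2, then exposed to compounds in DMSO for 16 hours at 37 C. LiveBLAzer B/G FRET substrate was read after 2 hours at room temperature.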

[16] = qHTS assay for small molecule activators of the nuclear factor-kappa B (NF-kB) signaling pathway (AID 651749; active means well fitted activation curve with a large enough effect in the signal ratio; the % refers to the signal ratio; further: % of control where 0% means no effect); details: NF-kB-bla ME-180 cells, beta-lactamase FRET ratio, 16 h; stronger effect = higher value
Summary of the method: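 ME-180 cells stably carrying a beta-lactamase reporter under an NF-kB response element were exposed to compound or DMSO vehicle for 16 hr at 37C, 5% CO2. Pathway activation was read by FRET, since reporter expression disrupts FRET.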

[17] = molecular target: Peroxisome proliferator-activated receptor gamma (Homo sapiens) (UniProt P37231); assay: qHTS assay for small molecule antagonists of peroxisome proliferator-activated receptor gamma signaling (AID 588537; active means well fitted inhibition curve with a large enough effect in the signal ratio, with a control signal flat, not every such curve was filed as active; the % refers to the signal ratio;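 further: reporter cells co-stimulated with 50 nM rosiglitazone agonist during compound treatment; % of control where 0% means no effect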); details: HEK293 PPARg-UAS-bla, beta-lactamase ratio, antagonist mode; series mostly up to 76.8 µM
Summary of the method: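 PPAR-gamma-UAS-bla HEK293 cells (3000/well, 1% charcoal/dextran-stripped FBS) were preincubated 6-6.5 h at 37 C, given titrated compounds, then stimulated with 50 nM rosiglitazone for 16 h. Beta-lactamase activity was read with CCF4 dye; IC50 came from Hill fits.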

[18] = molecular target: Peroxisome proliferator-activated receptor delta (Homo sapiens) (UniProt Q03181); assay: qHTS assay for small molecule antagonists of peroxisome proliferator-activated receptor delta signaling (AID 588535); details: HEK293T PPARd-UAS-bla, beta-lactamase FRET ratio, 18 h; series mostly up to 76.7 µM;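 on max response: cells co-treated with a PPAR-delta agonist as stimulator during compound exposure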
Chain of Peroxisome proliferator-activated receptor delta (Homo sapiens) (Q03181 whole entry, looked up): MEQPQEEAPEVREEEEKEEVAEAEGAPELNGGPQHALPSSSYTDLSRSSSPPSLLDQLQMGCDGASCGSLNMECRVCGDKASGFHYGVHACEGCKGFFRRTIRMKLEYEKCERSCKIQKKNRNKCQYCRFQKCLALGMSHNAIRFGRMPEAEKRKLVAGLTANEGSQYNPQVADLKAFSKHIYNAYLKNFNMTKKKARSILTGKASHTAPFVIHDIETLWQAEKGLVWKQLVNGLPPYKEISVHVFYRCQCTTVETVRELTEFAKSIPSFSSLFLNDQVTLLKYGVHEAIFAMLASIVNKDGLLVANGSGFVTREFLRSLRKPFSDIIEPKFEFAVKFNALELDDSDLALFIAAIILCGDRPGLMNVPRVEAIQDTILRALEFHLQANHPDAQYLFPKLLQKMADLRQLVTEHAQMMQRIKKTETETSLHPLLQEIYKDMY
Summary of the method: as §1

CC(O)COC(C)(C)C (centres undefined)
0.664%: max response [10]
inactive: activation [1] -7.34% | outcome [2] | outcome [4] | outcome [5] | outcome [6] | outcome [8] | outcome [9] | max response [11] -2.68% | activity change % (negative = inhibition) [12] -13.8% | Potency [13] | Potency [14] | activation [15] -6.33% | activation [16] -0.964%
-1.74%: max response [3]
-7.25%: max response [7]

CC(C)Nc1ccccc1
31.6%: max response [3]
-11%: max response [7]
-12.9%: max response [10]
inactive: activation [1] -8.21% | outcome [4] | outcome [5] | outcome [6] | outcome [8] | outcome [9] | max response [11] 3.31% | activity change % (negative = inhibition) [12] -21.8% | Potency [13] | Potency [14] | activation [15] -0.311% | activation [16] 0.185%

O=Cc1ccc(C(=O)O)cc1
inactive: activation [1] 3.49% | outcome [4] | outcome [8] | outcome [9] | max response [11] 34.5% | activity change % (negative = inhibition) [12] 7.45% | Potency [13] | activation [15] -2.17%
-11.2%: max response [10]
15.4%: max response [7]

NC(=O)CCCCC(N)=O
-2.99%: max response [10]
-19.9%: max response [7]
inactive: activation [1] -2.82% | outcome [2] | outcome [4] | outcome [17] | outcome [5] | outcome [6] | outcome [8] | outcome [9] | max response [11] 6.15% | activity change % (negative = inhibition) [12] 2% | Potency [13] | activation [15] -2.38% | activation [16] 1.81%

CCN(CC)c1cccc(O)c1
-9.19%: max response [7]
12.9%: max response [3]
inactive: activation [1] -1.18% | Potency [18] | outcome [4] | outcome [8] | outcome [9] | max response [11] 9.83% | activity change % (negative = inhibition) [12] 4.53% | activation [15] -0.279% | activation [16] 0.251%
6.69%: max response [10]

O=[N+]([O-])c1cccc(C(F)(F)F)c1
inactive: activation [1] -5.05% | outcome [2] | outcome [4] | outcome [17] | outcome [5] | outcome [6] | outcome [8] | outcome [9] | max response [11] -2.39% | activity change % (negative = inhibition) [12] 8.91% | Potency [13] | activation [15] 2.87%
-15.5%: max response [7]
-3.15%: max response [10]

CC/C(C)=N/O
-14.2%: max response [7]
inactive: activation [1] 3.82% | outcome [2] | outcome [5] | outcome [8] | outcome [9] | activity change % (negative = inhibition) [12] 13.4% | Potency [13] | activation [15] -0.712%

Cc1ccccc1C(=O)O
inactive: activation [1] -5.56% | outcome [4] | outcome [5] | outcome [6] | outcome [8] | max response [11] 37.3% | activity change % (negative = inhibition) [12] -4.62% | Potency [13] | Potency [14] | activation [16] -1.6%
-19.5%: max response [7]
-2.02%: max response [10]

CCN(C(=O)N(CC)c1ccccc1)c1ccccc1
inactive: activation [1] -1.59% | outcome [4] | outcome [8] | outcome [9] | max response [11] 0.622% | activity change % (negative = inhibition) [12] 1.82% | Potency [13] | Potency [14]
-7.14%: max response [10]
6.15%: max response [7]

CC(C)CO
-8.16%: max response [10]
-16%: max response [7]
inactive: activation [1] -3.71% | outcome [2] | outcome [5] | outcome [6] | outcome [8] | outcome [9] | max response [11] -7% | activity change % (negative = inhibition) [12] -17.4% | activation [16] -1.15%

c1ccc2c(c1)ccc1ncccc12
-7.03%: max response [7]
inactive: activation [1] -5.6% | outcome [2] | outcome [4] | outcome [8] | max response [11] -11.7% | Potency [13] | Potency [14]
23.6%: max response [3]
-6.57%: max response [10]

Cc1c(N)cccc1[N+](=O)[O-]
-31.1%: max response [3]
inactive: activation [1] -3.4% | outcome [2] | outcome [4] | outcome [8] | outcome [9] | max response [11] -2.95% | activity change % (negative = inhibition) [12] -5.59% | activation [15] -0.892%
-2.78%: max response [7]
-6.48%: max response [10]

O=C(O)c1ccccc1C(=O)O
14.7%: max response [3]
4.98%: max response [10]
13.6%: max response [7]
inactive: outcome [2] | Potency [18] | outcome [8] | outcome [9] | max response [11] -5% | activity change % (negative = inhibition) [12] 0.364% | Potency [13] | activation [15] -2.08% | activation [16] -0.93%

O=[N+]([O-])c1ccccc1CCO
4.35%: max response [7]
inactive: outcome [2] | Potency [18] | outcome [4] | outcome [5] | outcome [6] | outcome [8] | outcome [9] | max response [11] -8.97% | activity change % (negative = inhibition) [12] 2.13% | Potency [13] | activation [15] -1.31% | activation [16] -0.881%
-6.01%: max response [3]
-5.47%: max response [10]

CC(C)C(C)C
-13.5%: max response [7]
-13.7%: max response [10]
inactive: outcome [2] | outcome [4] | outcome [17] | outcome [8] | max response [11] -1.83% | activity change % (negative = inhibition) [12] -4.52% | Potency [13]

c1ccc2n[nH]nc2c1
-16.6%: max response [10]
-15.8%: max response [7]
inactive: outcome [2] | Potency [18] | outcome [4] | outcome [8] | outcome [9] | max response [11] -7.97% | activity change % (negative = inhibition) [12] -7.43% | Potency [13] | activation [15] -4.32% | activation [16] 1%
-32.1%: max response [3]
